Assay outcomes as filed in PubChem BioAssay.
IDE inh = human IDE inhibitors in live cells, primary screen, fluorescence polarization, HEK cells, FAbetaB substrate; Insulin-degrading enzyme (Homo sapiens), P14735; FAbetaB cleavage; inhibition, % at 5.59 µM; 320,000 tested, 0.41% active; AID 434962, 2010;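 active means percent inhibition above the average of all tested compounds plus 3 SD, set per screening campaign, cut at about 16% in these data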;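 further: IDE supplied by intact live HEK cells; FP after avidin binding of uncleaved biotin substrate so inhibition keeps polarization high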
Target sequence (P14735 whole entry, looked up): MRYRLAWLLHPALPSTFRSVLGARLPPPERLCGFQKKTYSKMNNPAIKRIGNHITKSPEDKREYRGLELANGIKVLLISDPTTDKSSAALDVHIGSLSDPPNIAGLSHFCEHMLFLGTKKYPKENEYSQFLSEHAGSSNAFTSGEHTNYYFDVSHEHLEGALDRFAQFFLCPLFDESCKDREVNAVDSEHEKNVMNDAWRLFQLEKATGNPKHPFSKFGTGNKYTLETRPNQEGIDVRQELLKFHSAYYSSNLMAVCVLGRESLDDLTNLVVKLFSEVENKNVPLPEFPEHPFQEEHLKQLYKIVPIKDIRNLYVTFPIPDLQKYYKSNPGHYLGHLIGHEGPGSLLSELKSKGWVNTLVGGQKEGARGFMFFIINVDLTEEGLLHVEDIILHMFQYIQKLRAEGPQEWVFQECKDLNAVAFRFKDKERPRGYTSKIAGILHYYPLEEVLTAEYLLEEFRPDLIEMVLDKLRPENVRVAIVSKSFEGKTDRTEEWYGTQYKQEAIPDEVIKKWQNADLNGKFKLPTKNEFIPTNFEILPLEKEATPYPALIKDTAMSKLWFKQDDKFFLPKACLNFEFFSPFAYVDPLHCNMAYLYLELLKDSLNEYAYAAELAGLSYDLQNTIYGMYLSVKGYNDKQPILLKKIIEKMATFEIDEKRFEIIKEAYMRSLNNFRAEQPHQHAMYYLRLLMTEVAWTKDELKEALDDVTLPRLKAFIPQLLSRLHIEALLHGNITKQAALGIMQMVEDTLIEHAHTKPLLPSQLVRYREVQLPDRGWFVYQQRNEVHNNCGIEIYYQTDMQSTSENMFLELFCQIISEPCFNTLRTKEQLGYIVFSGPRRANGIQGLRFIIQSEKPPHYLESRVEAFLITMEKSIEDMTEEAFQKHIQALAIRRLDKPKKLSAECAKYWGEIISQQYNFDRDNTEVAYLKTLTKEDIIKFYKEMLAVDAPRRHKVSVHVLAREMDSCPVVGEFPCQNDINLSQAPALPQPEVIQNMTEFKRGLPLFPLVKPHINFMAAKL
CRFBP-R2 agonist = agonists of CRF-BP/CRF-R2 complex, primary screen, cell-based, HEK293, calcium dye fluorescence, uHTS; CRF-binding protein / CRF receptor 2 complex (human); calcium dye fluorescence (FLIPR); percent of saturating CRF peptide response; activation, % at 13.2 µM; 350,000 tested, 0.46% active; AID 588473, 2011;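 active means activation of at least 50%, plus an integration ratio under a set limit after plate pattern correction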
Cardiac RTF inh = cardiac RTF calcium sensitivity inhibitors, primary screen, biochemical, IANBD-TnC fluorescence, EC70 calcium. Troponin I, cardiac muscle (Homo sapiens) + Troponin T, cardiac muscle (Homo sapiens) + …. IANBD-labeled cardiac RTF, Ca2+ fluorescence. inhibition, % at 7.15 µM. 340,000 tested, 0.12% active. AID 493244, 2011;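 active means inhibition above the mean inhibition of all tested compounds plus 3 SD, cut at about 17% in these data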;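 further: assay run at fixed EC70 calcium of 1.6 mM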
IDE cell activ = human IDE activators in live cells, primary screen, fluorescence polarization, HEK cells, FAbeta-B substrate. Insulin-degrading enzyme (Homo sapiens), P14735. FAbeta-B cleavage; 0% vehicle, 100% cell-free pure enzyme wells. activation, % at 5.96 µM. 340,000 tested, 0.073% active. AID 493087, 2011;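 active means activation above the mean of all tested compounds plus 3 SD, set per screening campaign, cut at about 17% in these data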
CRFBP-R2 block = antagonists of CRF-BP/CRF-R2 complex, primary screen, cell-based, HEK293, calcium dye fluorescence, uHTS; CRF-induced calcium fluorescence; inhibition, % at 11.8 µM; 350,000 tested, 0.59% active;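 active means inhibition of the ligand-induced calcium signal above about 50% at the single tested concentration, limit read from the data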
cardiac RTF act = cardiac RTF calcium sensitivity activators, primary screen, biochemical, IANBD-TnC fluorescence, EC20 calcium | IANBD-labeled TnC RTF fluorescence at EC20 calcium; 0% EC20 calcium, 100% full calcium | activation, % at 7.2 µM | 340,000 tested, 0.24% active | AID 493008, 2010;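 active means activation above the mean over all tested compounds plus 3 SD, cut at about 30% in these data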;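 further: rise in fluorescence read as greater calcium sensitivity of cardiac thin filaments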
A number is an active result; – = inactive; · = not tested or not shown. Most compounds without a hit are left out; they make up all but 1.5% or so of the library.

SMILES	IDE inh	CRFBP-R2 agonist	Cardiac RTF inh	IDE cell activ	CRFBP-R2 block	cardiac RTF act
O=C(CN1C(=O)S/C(=C\c2ccccc2F)C1=O)NC1C=CS(=O)(=O)C1 (centres undefined)	–	–	–	–	–	–
CC1(C)CC(=O)C2=C(C1)OC(N)=C(C#N)[C@@H]2c1ccccc1[N+](=O)[O-]	–	–	–	–	–	41
O=C(Nc1ccccc1)c1ccccc1NS(=O)(=O)c1ccc(Cl)s1	–	–	–	–	67.7	–
Cc1nc2ccccc2nc(C)c1=NOCc1ccccc1Cl	–	–	–	–	51.3	–
Cc1ccc2nc(N(CCCN(C)C)C(=O)COc3ccc(Cl)cc3)sc2c1	–	–	–	21.8	–	–
CCOC(=O)N1CCC2(CC1)C(C#N)=C(N)Oc1c2sc2nc(C)cc(C)c12	–	–	–	–	–	–
CCN1CCc2c(sc(NC(=O)c3ccc(S(=O)(=O)N(C)c4ccccc4)cc3)c2C(=O)NC)C1	–	162	–	–	–	52
COc1cc(C(=O)NNC(=O)c2cc(S(=O)(=O)N(C)C)ccc2N2CCCC2)cc(OC)c1OC	–	–	–	–	–	–
Cc1cccc(CCN2CCN=C2Nc2ccccc2)c1	–	56.1	–	–	–	–
CSc1ncccc1C(=O)Nc1ccc(OC(F)(F)F)cc1	–	–	–	–	–	–
Cc1ccc(NC(=O)CSCC(=O)Nc2ccccc2C(=O)NC2CC2)cc1	·	–	–	–	–	–
COc1cc(C2C3CN(C)CC=C3C(C#N)=C(N)C2(C#N)C#N)ccc1OC(C)C (centres undefined)	–	–	–	–	–	42.2
CN(CC(=O)Nc1cccc(F)c1)C(=O)CNS(=O)(=O)c1ccc(N(C)C)c([N+](=O)[O-])c1	–	–	–	–	–	–
O=C(Cn1nc(Cl)nc1Cl)Nc1ccccc1	–	–	–	–	61.1	–
Fc1ccc(Br)cc1C1C=C(c2ccc(Br)s2)Nc2ncnn21 (centres undefined)	–	–	–	–	–	72.9
CCn1nc(C(=O)NNC(=O)CCOc2cc(C)ccc2C)c2ccccc2c1=O	–	–	–	–	–	–
COc1ccccc1N1CCN(S(=O)(=O)CCNC(=O)CC2CCCC2)CC1	·	–	·	·	–	·
COCCN1CCN(C(=O)c2cc(COc3cc(C)ccc3C)on2)CC1	–	–	–	–	71	–
Fc1cccc(Cl)c1-c1nnc2ccc(C(F)(F)F)cn12	–	50.1	–	–	–	–
CC(C)Nc1ccc(C(CC(N)=O)NC(=O)Cc2ccc(Cl)cc2)cc1[N+](=O)[O-] (centres undefined)	–	–	–	–	–	–
Cc1ccc(C)c(NC(=O)C(=O)NCCCN2CCOCC2)c1	–	–	–	–	–	–
Nc1c2c(nc3ccn(Cc4ccccc4)c(=O)c13)CCC2	–	–	–	–	–	–
COc1ccc(C(C)C)cc1S(=O)(=O)Nc1cccnc1	·	–	·	·	–	·
O=[N+]([O-])c1ccc(N/N=C/C=C/c2ccco2)cc1	–	94.8	–	–	–	–
COc1cc(C2NC(=S)NC(C)=C2C(=O)Nc2cc(C)cc(C)c2)ccc1O (centres undefined)	–	–	–	–	–	–
SMILES	IDE inh	CRFBP-R2 agonist	Cardiac RTF inh	IDE cell activ	CRFBP-R2 block	cardiac RTF act
CC1=NOC(=O)/C1=C/c1ccc(-c2ccc(Cl)cc2)o1	–	·	–	–	·	–
CC(C)c1ccc(CNn2cnnc2)cc1	–	–	–	–	–	–
O=C(O)c1ccc(N=NNc2cccc([N+](=O)[O-])c2)cc1	–	–	–	–	–	–
Cc1cc(=O)n2[nH]c(Nc3cccc(Cl)c3)nc2n1	–	116.1	–	–	–	–
O=S(=O)(Nc1nc2ccccc2s1)c1ccc(Cl)s1	–	–	–	–	58.4	–
N#Cc1nc(COc2ccc(Br)cc2)oc1N1CCCCCC1	–	–	–	–	–	–
NS(=O)(=O)c1ccc(CCNC(=O)COC(=O)CCc2c[nH]c3ccccc23)cc1	–	75.7	–	–	–	–
CC(=O)NC1CC2CCCC(C1)N2C(=O)Nc1cccc(C(C)=O)c1 (centres undefined)	·	–	–	–	–	–
CC(C)C[C@H]1CN=C(Nc2ccccc2)N1CCc1ccc(F)cc1	–	110.5	–	–	–	–
O=C1NC(=Nc2ccccc2Cl)S/C1=C\c1cc([N+](=O)[O-])ccc1O	–	60.8	–	–	–	–
CCN(CC)c1ccc(C=Nc2ccc(N(C)C)cc2)c(O)c1	–	50.7	–	–	–	–
O=C(COC(=O)CCc1c[nH]c2ccccc12)NCCc1ccccc1	–	–	–	–	–	–
Cc1ccc(S(=O)(=O)/N=C2\C=C(Nc3cccc(C(=O)O)c3)C(=O)c3ccccc32)cc1	–	–	–	–	–	–
C[C@@H]1CC(=O)[C@H]2CC(CO)=CCC[C@@H]2[C@@]1(C)CC/C(=C/CO)CO	–	–	–	–	–	–
CC1Sc2ccc(S(=O)(=O)CCC(=O)N(C)Cc3ccccc3)cc2NC1=O (centres undefined)	–	–	–	–	–	–
Cc1cc(C(F)(F)F)n(-c2nc(C(=O)N/N=C/c3ccc(F)cc3)cs2)n1	–	–	–	–	71	–
O=C(CCC(=O)N1CCOc2ccc(Cl)cc21)NCc1ccccc1	–	243	–	–	–	–
O=C(/C=C/c1ccco1)OCc1nnc(-c2ccc(Cl)cc2)o1	–	–	–	–	86.7	–
N#CCC(=O)Nc1ccc(C(=O)OCC(=O)NNC(=O)c2cccs2)cc1	–	–	–	–	54.9	–
Cc1cccc(C)c1NC(=O)CNC(=O)CCNC(=O)c1ccco1	–	–	–	–	–	–
C[C@@H](C(=O)OCC(=O)c1ccccc1)N1C(=O)C2CCCCC2C1=O (some centres undefined)	–	–	–	–	–	–
O=C(CSc1n[nH]c(-c2ccccc2Cl)n1)NC1CCCCC1	–	–	–	–	–	–
